{"source": "PubChem BioAssay (NCI)", "note": "Values joined by “and” are separate entries in the source; they are usually repeats but may differ in a detail not shown here. Equal values may be shown once. About 83,000 compounds went through this panel and 20% of them were active in at least one assay; those are over-represented in the sample as a whole.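 Plates (96-well) were seeded with cells, treated with compound at one concentration, and incubated for 48 hours before percent growth was determined.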 Active and inactive are the calls of the source. Rule for the calls: active = growth percent below 10; inactive = the rest.", "data": [{"tested_on": "IGROV1 ovarian", "assay": "NCI-60 one-dose screen, 48 h (100 = growth as untreated, 0 = no growth, -100 = all killed)", "details": "10 µM", "values": [{"smiles": "CC/C(=C(\\c1ccc(O)cc1)c1ccc(OCCN(C)C(=O)COCCNC(=O)Cc2ccc3c(c2)CN([C@@H]2CCC(=O)NC2=O)C3=O)cc1)c1ccccc1", "growth": "9.45% (active)"}, {"smiles": "CC/C(=C(\\c1ccc(O)cc1)c1ccc(OCCN(C)C(=O)CCOCCNC(=O)c2ccc3c(c2)CN([C@@H]2CCC(=O)NC2=O)C3=O)cc1)c1ccccc1", "growth": "53.6% (inactive)"}, {"smiles": "CC/C(=C(/c1ccc(O)cc1)c1ccc(OCCN(C)C(=O)CCOCCNC(=O)Cc2ccc3c(c2)CN([C@@H]2CCC(=O)NC2=O)C3=O)cc1)c1ccccc1", "growth": "30.4% (inactive)"}, {"smiles": "CC/C(=C(/c1ccc(O)cc1)c1ccc(OCCN(C)C(=O)COCCOCCNC(=O)c2ccc3c(c2)CN([C@@H]2CCC(=O)NC2=O)C3=O)cc1)c1ccccc1", "growth": "37.6% (inactive)"}, {"smiles": "CC/C(=C(\\c1ccc(O)cc1)c1ccc(OCCNC)cc1)c1ccccc1", "growth": "96.9% (inactive)"}, {"smiles": "CC/C(=C(/c1ccc(O)cc1)c1ccc(OCCN(C)C(=O)COCCOCCNC(=O)Cc2ccc3c(c2)CN([C@@H]2CCC(=O)NC2=O)C3=O)cc1)c1ccccc1", "growth": "17.8% (inactive)"}]}, {"tested_on": "IGROV1 ovarian", "assay": "NCI-60 one-dose screen, 48 h (100 = growth as untreated, 0 = no growth, -100 = all killed)", "details": "10 µM unless noted", "values": [{"smiles": "N#CC1=C(c2cccs2)Nc2c(c(-c3ccccc3)nn2-c2ccccc2)C12C(=O)Nc1ccccc12", "note": "(stereo not drawn)", "growth": "50.7% (inactive)"}, {"smiles": "O=C1CC(c2ccc(I)cc2)OC2C=Cc3ccccc3C12", "note": "(stereo not drawn)", "growth": "119% (inactive)"}, {"smiles": "COc1ccc([C@H]2C(C(=O)c3ccc(Cl)cc3)C3(N[C@@H]2c2ccccc2)C(=O)Nc2ccccc23)cc1", "note": "(stereo partly drawn)", "growth": "35.6% (inactive)"}, {"smiles": "COc1ccc2c(c1)N=c1c-2cc2c(O)[nH]c(=S)n2c1=O", "growth": "50% (inactive)"}, {"smiles": "Cc1cc(N=C(N)c2ccccc2)ccc1OCCCCCCCCn1ccnc1", "growth": "6.54% (active)"}, {"smiles": "CS(=O)(=O)Nc1cc(-c2ccc3ncnc(N4CCc5cc(F)c(Cl)cc54)c3c2)cnc1Cl", "growth": "-33.7% (active)"}, {"smiles": "COc1cc(NC(=O)C(C)C)ccc1C(=O)NC(=S)Nc1ccc(S(N)(=O)=O)cc1", "growth": "97.2% (inactive)"}, {"smiles": "CC1=C(C(=O)OC(C)C)C(c2ccc(O)cc2)NC(=O)N1", "note": "(stereo not drawn)", "growth": "109% (inactive)"}, {"smiles": "COc1cccc(/C=C/c2nc3ccccc3c(=O)n2CC(=O)Nc2ccccc2)c1", "growth": "61% (inactive)"}, {"smiles": "COC(=O)c1c(C(=O)OC)c2ccc3c4ccccc4ccc3n2c1C(=O)OC", "growth": "114% (inactive)"}, {"smiles": "CCCCCCCCc1cccc(CC(=O)Nc2ccc(C)cc2C(=O)O)c1", "growth": "42.5% [25 µM] (inactive)"}, {"smiles": "O=C(c1cc2cc(OCCCN3CCC3)ccc2[nH]1)N1C[C@@H](CCl)c2c1cc(OCc1ccccc1)c1ccccc21", "growth": "-53.8% (active)"}, {"smiles": "CC(C)(C)OC(=O)N1CCC2(CC1)Oc1ccccc1[C@H]1CC(c3ccc(Br)cc3)=NN12", "growth": "58.7% (inactive)"}, {"smiles": "COc1ccc(NC2=C(I)C(=O)C(C)=C(C)C2=O)cc1", "growth": "15.3% (inactive)"}, {"smiles": "CC[C@]12C=CCN3CC[C@@]4(c5ccc(OC)cc5N(C)[C@H]4[C@@](O)(C(=O)OC)[C@@H]1OC(=O)CCCC[P+](c1ccc(F)cc1)(c1ccc(F)cc1)c1ccc(F)cc1)[C@@H]32", "growth": "-42.8% (active)"}, {"smiles": "FC(F)(F)c1cc2c(Cl)ncnc2n1CCN1CCCCC1", "growth": "-84.8% (active)"}, {"smiles": "O=C(CSc1nnc(-c2ccc(-c3nc4ccc(Cl)cc4[nH]3)cc2)o1)Nc1ccccc1", "growth": "70.8% (inactive)"}, {"smiles": "Cc1cccc(NCC(=O)N2CCN(c3ncnc4c3cnn4-c3ccccc3)CC2)c1", "growth": "59.4% (inactive)"}, {"smiles": "CS(=O)(=O)c1ccc(-n2nc(C(=O)NCc3ccccc3)cc2-c2ccc(Cl)cc2)cc1", "growth": "95.9% (inactive)"}, {"smiles": "CS(=O)(=O)Nc1cccc(-n2c(COc3ccc(OC(F)(F)F)cc3)nc3ccccc32)c1", "growth": "56.4% (inactive) and 111% (inactive)"}, {"smiles": "O=C(CSc1nc2sc3c(c2c(=O)n1-c1ccc(Cl)cc1)CCCC3)NNC(=O)c1ccc(Br)cc1", "growth": "60.3% (inactive)"}, {"smiles": "O=C(c1ccc(Cl)cc1)C1[C@H](c2ccccc2Cl)[C@@H](c2ccccc2)NC12C(=O)Nc1ccccc12", "note": "(stereo partly drawn)", "growth": "-2.25% (active)"}, {"smiles": "O=C1NC(=NC23CC4CC(CC(C4)C2)C3)N/C1=C\\c1ccc2ncccc2c1", "growth": "8.97% (active)"}, {"smiles": "N#CC1=C(c2ccco2)Nc2c(c(-c3ccccc3)nn2-c2ccccc2)C12C(=O)Nc1ccc(Cl)cc12", "note": "(stereo not drawn)", "growth": "39.2% (inactive)"}, {"smiles": "O=C(c1ccc(O)cc1)C1[C@H](c2ccccc2Br)[C@@H](c2ccccc2)NC12C(=O)Nc1ccccc12", "note": "(stereo partly drawn)", "growth": "26.6% (inactive)"}, {"smiles": "c1ccc(CSc2nnc(-c3ccc4nc(-c5ccccc5)[nH]c4c3)o2)cc1", "growth": "63.6% (inactive)"}, {"smiles": "O=C(CSc1nnc(-c2ccc(-c3nc4ccccc4[nH]3)cc2)o1)Nc1ccccc1", "growth": "85% (inactive)"}, {"smiles": "CCCCCCCCCCCCCCCCCC(=O)Nc1ccc(OC)cc1", "growth": "103% (inactive)"}, {"smiles": "Nc1nn2c(-c3cc4ccccc4oc3=O)ccnc2c1N=Nc1ccccc1", "growth": "47.5% (inactive)"}, {"smiles": "O=C1NC(=S)/C(=C/c2cn(-c3ccccc3)nc2-c2ccccc2)S1", "growth": "29.1% (inactive)"}, {"smiles": "CC(Nc1ncnc2ccc(-c3ccc4oc(N)nc4c3)cc12)c1ccccc1", "note": "(stereo not drawn)", "growth": "-77.5% (active)"}, {"smiles": "O=C(N/N=C/c1ccsc1)c1[nH]c2ccc(Br)cc2c1-c1ccccc1", "growth": "-57% (active)"}]}]}
